About 83,000 compounds went through this panel and 20% of them were active in at least one assay; those are over-represented in the sample as a whole.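 Interpretation: 100, growth as untreated; towards 0, rising growth inhibition; 0, no net growth; 0 to -100, cell death. Compounds scoring below 10 were considered active.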 Values without a mark were called inactive. Calls of active or inactive are those of the source.
system: SN12C renal; test: NCI-60 one-dose screen, 48 h (100 = growth as untreated, 0 = no growth, -100 = all killed); conditions: 10 µM unless noted
Experimental: Growth inhibition of the SN12C human tumor cell line is measured as a screen for anti-cancer activity. Cells are grown in 96 well plates and exposed to the test compound for 48 hours. Compounds are tested at a single concentration, which is 10^-5 M for most compounds. The reported endpoint is percent growth (GI% or GIPRCNT), where numbers from 0 - 100% represent growth inhibition, and numbers from -100% - 0 represent cell death. For example, a value of 40 represents 60% growth inhibition. A value of 0 means no net growth occurred over the course of the experiment. A value of -40 indicates 40% of cells at the beginning of the experiment died by the end of the experiment. A value of -100 means all cells are dead at the end of the experiment.
NCI-60 Human Tumor Cell Lines Screen was performed using the standard one-dose NCI protocol, which is described in more detail at https://dtp.cancer.gov/discovery_development/nci-60/default.htm.
Compounds with GIPRCNT values below 10 were considered active. Activity score was based on GIPRCNT using the following formula: […]
Score is 0 for GIPRCNT values of 100 or above, 50 for GIPRCNT values of 0, and 100 for GIPRCNT values of -100.

| SMILES | growth |
| --- | --- |
| C=C1C(=O)O[C@H]2[C@H]1CC/C(COC(=O)CCCCCCCC(=O)OC/C1=C/CC[C@@]3(C)O[C@H]3[C@H]3OC(=O)C(=C)[C@@H]3CC1)=C\CC[C@@]1(C)O[C@@H]21 | 4.85% (active) |
| O=C(/C(=C/c1ccc([N+](=O)[O-])cc1)SCc1ccc(F)cc1)c1ccc(Cl)cc1 | 56% |
| CCOC(=O)C1CCN(S(=O)(=O)/N=C2/NC(=O)NC2=C(Cl)Cl)CC1 | -35.1% (active) |
| C=C(C)[C@@H]1CC[C@]2(C(=O)O)CC[C@]3(C)[C@H](CC[C@@H]4[C@@]5(C)C[C@@H](CC#Cc6ccccc6)C(=O)C(C)(C)[C@@H]5CC[C@]43C)[C@@H]12 | 43.7% |
| CCOC(=O)NC(Cc1ccccc1)c1ccccc1 (stereo not given) | 106% |
| C#C[C@@]1(O)[C@@H](CO)O[C@@H](n2cc(Cl)c3c(N)ncnc32)[C@@H]1O | 1.7% (active) |
| C/C(=C\c1cnc(C)s1)[C@@H]1C[C@@H]2O[C@@H]2CCC[C@H](C)[C@H](O)[C@@H](C)C(=O)C(C)(C)[C@@H](O)CC(=O)O1 | 54% |
| c1ccc(Sc2ncccn2)nc1 | 106% |
| COc1cc(NC(=O)Nc2cnc(Nc3ccc(N4CCOCC4)cc3)nc2Oc2ccc(F)cc2)cc(OC)c1 | 61.8% |
| Cc1nc2sc(C(=O)Nc3cccc(Cl)c3C)c(N)c2cc1C(C)O (stereo not given) | 33.5% |
| C=C1C(=O)O[C@H]2[C@H]1CC/C(COC(=O)c1cc3ccccc3o1)=C\CC[C@@]1(C)O[C@@H]21 | -1.94% (active) |
| NC(=O)c1ccc2nc3c(n2c1)C(=O)C(=O)c1ccccc1-3 | -83.3% (active) |
| COc1cc(C2=N/C(=C\c3cc4ccccc4nc3Oc3ccccc3)C(=O)N2C(=N)N)cc(OC)c1OC | 43.1% |
| COc1cc(C(=O)Nc2cc(OC)c3ccn(C)c3c2)cc2c1C[C@]1(C)CC[C@@H](O)C(C)(C)[C@H]1O2 | 46.8% |
| O=[N+]([O-])c1cccc(CN(Cc2cccc([N+](=O)[O-])c2O)c2ccccc2)c1O | 80.6% |
| O=C(Nc1cc(Br)ccn1)c1cc2cc(Nc3nc(-c4ccccc4)nc4ccccc34)ccc2oc1=O | 110% |
| c1ccc(-c2cn3ccnc3c(-c3ccc4c(c3)ncn4C3CCCCC3)n2)cc1 | 95.2% |
| CC(=O)c1ccc(NC(=O)CSc2nnc(-c3cc(-c4ccc(Cl)cc4)nc4ccccc34)o2)cc1 | 37.9% |
| O=C(Nc1ccc(S(=O)(=O)NC2CCCCCC2)cc1)C(c1ccccc1)S(=O)(=O)c1ccc(F)cc1 (stereo not given) | 12.6% |
| O=C(O)c1cn(C2CC2)c2cc(N3CCN(C(=O)CSc4nnc(-c5ccc(Cl)cc5)n4-c4ccccc4)CC3)c(F)cc2c1=O | 102% |

| SMILES | growth |
| --- | --- |
| COc1ccc(/C=C/C(=O)C(CC2CCC2)C(=O)/C=C/c2ccc(OC)c(OC)c2)cc1OC | -20.7% (active) |
| Cc1nn(-c2ccc(-c3ccc(OC(F)(F)F)cc3)cc2)c2nc(-c3ccccc3)nc(N)c12 | 92.5% |
| CCOC(=O)C(=Cc1c(-c2ccccc2)[nH]c2ccccc12)C(=O)OCC | 65.6% |
| Clc1ccc2c(NCCCNC3CCCCC3)ccnc2c1 | 97% |
| CCCS(=O)(=O)Nc1ccc(F)c(C(=O)c2c[nH]c3ncc(-c4ccc(OCCCC5CCCCN5)nc4)cc23)c1F (stereo not given) | 62.5% |
| Nc1c(C(=O)Nc2cccc3ccccc23)sc2nc3c(cc12)CCCCCC3 | 46% |
| O=C(Nc1ccc(N=Cc2ccccc2O)cc1)NC1C=c2ccccc2=CC1 (stereo not given) | 102% |
| COc1cc(/C=N/Nc2nc(-c3ccc(F)cc3)c(C#N)c(N3CCOCC3)n2)ccc1O | 89.4% |
| COc1cc(-c2csc(NC(=O)Nc3cc(Cl)cc(Cl)c3)n2)cc(OC)c1OC | -84% (active) |
| N#C/C(=C/c1ccc(O)c([N+](=O)[O-])c1)c1nc(-c2ccc([N+](=O)[O-])cc2)cs1 | 36.3% |
| COc1ccc2nc(-c3ccc(Cl)cc3)cc(-c3nnc(SC/C(=N/O)c4ccccc4)o3)c2c1 | 17.5% |
| CO[C@@]12C=C[C@@]34CCC(=O)N3c3ccccc3[C@@H](O1)C4C2 | 95.5% |
| C=C(C)[C@@H]1CC[C@]2(C(N)=O)CC[C@]3(C)[C@H](CC[C@@H]4[C@@]5(C)CCCNC(C)(C)[C@@H]5CC[C@]43C)[C@@H]12 | 77.7% |
| c1ccc(-c2n(Cc3ccc4ccccc4n3)cc[n+]2Cc2ccc3ccccc3c2)cc1 | 4.45% (active) |
| CCOCc1nc2ccccc2c(=O)[nH]1 | 98% |
| [2H]c1nc(Nc2ncc3cc(C(=O)N(C)C)n(C4CCCC4)c3n2)c([2H])c([2H])c1N1C([2H])([2H])C([2H])([2H])NC([2H])([2H])C1([2H])[2H] | 67.9% |
| Cc1cccc(C)c1Nc1nnc(-c2ccc(F)cc2)o1 | 105% |
| Nc1ccc2c(c1)C(=O)C(=O)c1c-2nc2ccccn12 | -81% (active) |
| C#C[C@@]1(O)[C@@H](CO)O[C@@H](n2cnc3c(-c4ccccc4)ncnc32)[C@@H]1O | 102% |
| CCCNc1nc(C)[nH]c(=O)c1S | 186% |
